Screening data as filed in PubChem.
An excerpt weighted towards active compounds, which were near 2.8% of everything screened.
CtBP-E1A blk – qHTS Assay for Inhibitors of the CtBP/E1A Interaction | 0.49% of 340,000 active | CtBP / adenovirus E1A interaction (AlphaScreen) | AlphaScreen GST-E1A/His-CtBP binding, 1536-well; stronger effect = lower value | activity change, % (no concentration beside the values); in the data active means activity change below about -65%; inconclusive means mostly about -30% to -63%; further: on the % scale 0 is the no-effect control and ±100 the full control effect
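AlphaScreen with 125 nM GST-E1A and 125 nM His-CtBP (5X stocks) in Tris pH 8.0, 300 mM NaCl, BSA, Tween 20, TCEP. Compounds preincubated 2 h at 37 deg C, then glutathione donor/nickel acceptor beads added for 1 h at 37 deg C in dark.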
TGFb inhibitor – qHTS for Inhibitors of TGF-b; HepG2 CAGA-GFP TGF-b/SMAD3 reporter, GFP fluorescence, 18 h; TGF-beta stimulated, 500 pg/mL final; Potency, µM (series often up to 46.1 µM), for inactives: at the top dose activity, negative = inhibition, usual class: inhibitors; 1.2% of 410,000 active; AID 588855, 2011; further: potency means the concentration at half of the fitted maximal effect; on the % scale 0 is the no-effect control and ±100 the full control effect; nearly all actives have a fitted effect of over 65% in size
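TGF-beta reporter screen: HEPG2 CAGA-GFP, 1% FBS, 500 pg/mL TGF-beta final, 18 h; per-cell GFP summed per well; curves fitted and categorized by class.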
HepG2 tox – qHTS for Inhibitors of TGF-b: Cytotox Counterscreen. HepG2 CAGA-GFP viability, ATP luminescence, 18 h. Potency, µM (highest dose often 46.1 µM), inactives show at the highest dose activity change, negative = cytotoxicity, most hits filed as cytotoxic. 0.76% of 410,000 active; further: potency means the concentration at half of the fitted maximal effect
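HepG2 CAGA-GFP cells (1000/well, DMEM with 1% FBS) received compound, then TGF-beta at 500 pg/mL final, and were incubated 18 hours at 37 degrees C. Viability was read by CellTiter-Glo luminescence. Media-only wells were set as complete cell-killing and DMSO as no toxicity.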
ATXN viability – Viability Counterscreen for Primary qHTS for Inhibitors of ATXN expression | S2 cells (HEK-293 line with an ATXN2-luciferase reporter) viability, CellTiter-Fluor protease fluorescence, 24 h | Potency, µM (titrated, usually from 56.7 µM), hits mostly cytotoxic | 0.49% of 400,000 active; further: potency means the concentration at half of the fitted maximal effect; nearly all actives have a fitted effect of over 40% in size
Six1-Eya2 inh – qHTS Assay for Inhibitors of the Six1/Eya2 Interaction | Homeobox protein SIX1 (Homo sapiens) + Protein phosphatase EYA2 (Homo sapiens), … | AlphaScreen GST-Six1/His-Eya2 binding, biochemical; stronger effect = lower value | activity change, % (concentration not given with the values) | 0.56% of 360,000 active; in the data active means activity change below about -65%; inconclusive means mostly about -30% to -63%; further: on the % scale 0 is the no-effect control and ±100 the full control effect
Target sequence (O00167 whole entry, looked up): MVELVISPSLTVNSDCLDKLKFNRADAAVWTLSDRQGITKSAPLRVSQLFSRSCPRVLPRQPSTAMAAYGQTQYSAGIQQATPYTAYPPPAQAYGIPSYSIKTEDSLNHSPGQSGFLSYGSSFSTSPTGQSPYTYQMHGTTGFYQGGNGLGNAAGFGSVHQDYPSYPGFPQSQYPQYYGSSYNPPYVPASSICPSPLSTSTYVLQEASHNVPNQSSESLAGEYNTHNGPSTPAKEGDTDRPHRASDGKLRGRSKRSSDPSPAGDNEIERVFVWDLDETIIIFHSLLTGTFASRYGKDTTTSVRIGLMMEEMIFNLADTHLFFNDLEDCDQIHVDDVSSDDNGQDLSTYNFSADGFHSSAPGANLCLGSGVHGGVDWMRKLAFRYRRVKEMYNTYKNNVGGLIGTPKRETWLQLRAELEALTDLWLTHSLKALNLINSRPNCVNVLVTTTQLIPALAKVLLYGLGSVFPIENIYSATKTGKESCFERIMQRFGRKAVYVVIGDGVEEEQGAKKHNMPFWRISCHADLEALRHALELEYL
Target sequence (Q15475 whole entry, looked up): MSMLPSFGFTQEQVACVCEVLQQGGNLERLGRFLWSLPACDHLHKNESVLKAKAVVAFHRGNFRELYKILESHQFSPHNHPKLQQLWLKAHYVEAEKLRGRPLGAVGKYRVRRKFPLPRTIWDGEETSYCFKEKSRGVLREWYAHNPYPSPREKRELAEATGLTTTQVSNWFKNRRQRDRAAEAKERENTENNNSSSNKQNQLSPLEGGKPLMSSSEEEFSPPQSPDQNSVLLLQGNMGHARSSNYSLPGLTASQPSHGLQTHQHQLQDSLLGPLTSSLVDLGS
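Compounds are tested against tagged Six1 and Eya2 proteins bridged by glutathione donor and nickel acceptor beads; after a one-hour incubation at 37 °C without light, AlphaScreen emission is recorded.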
ATXN2 expr inh – Primary qHTS for Inhibitors of ATXN expression | HEK-293 ATXN2-luciferase reporter, luminescence, 24 h | Potency, µM (highest dose often 57 µM), without a hit: top-dose activity change, negative = inhibition, hits mostly inhibitors | 0.72% of 360,000 active; further: potency means the concentration at half of the fitted maximal effect; on the % scale 0 is the no-effect control and ±100 the full control effect; nearly all actives have a fitted effect of over 55% in size
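qHTS (up to 57 uM final) was run with 24 h compound exposure of reporter cells at 37 °C. Each well was multiplexed: SteadyGlo luminescence measured ATXN2-luciferase expression after a fluorogenic Gly-Phe-AFC viability readout (25 uM final).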
* hit, by the source's call; i = inactive; ? = inconclusive; · = no result given; ! = not active in a repeat. Unless noted, the call rests on the fitted dose curve; in most records, active means well fitted curve in the direction sought with a large enough effect; inconclusive means small, poorly fitted or top-dose-only effect, or another doubt; inactive means no such curve, though single readings can be large; an effect the other way counts as inactive or inconclusive.

SMILES | CtBP-E1A blk | TGFb inhibitor | HepG2 tox | ATXN viability | Six1-Eya2 inh | ATXN2 expr inh
O=C1NC(c2ccc(Br)cc2)Nc2sc3c(c21)CCC3 (stereo not drawn) | 5 | -4% | 1% | i | -9 | 21%
Cc1nn(Cc2c(F)c(F)c(F)c(F)c2F)c(C)c1NC(=O)c1cccc(COc2ccccc2Cl)c1 | 11 | -23% | -43% | i | 11 | ?
CNC(=O)c1cc(Oc2ccc(NC(=O)Nc3ccc(Cl)c(C(F)(F)F)c3)cc2)ccn1 | 1 | ? | 16µM*! | 16µM* | 1 | 18µM*!
COc1cc(CN2CCOc3ccc(C(O)c4cccnc4)cc3C2)cc(OC)c1 (stereo not drawn) | · | · | · | i | · | ·
COc1cc(/C=C2\OC(=O)c3c(OC)cccc32)ccc1O | -5 | -3% | 2% | i | 2 | 59%
CC(OC(=O)c1ccc2ccccc2c1)C(=O)N(C)Cc1ccccc1 (stereo not drawn) | -12 | -20% | -32% | i | 1 | -26%
CC(=O)c1ccc(C(=O)NCc2nc(-c3ccccc3NC(=O)c3cc(C)oc3C)oc2C)cc1 | · | · | · | i | · | ·
Cc1cccc(-n2ncc(C(=O)N3CCN(C4CCCCC4)CC3)c2C2CCN(C(=O)OC(C)(C)C)CC2)c1 | · | 8.9µM* | -18% | · | · | ·
N#CC1(c2cccc(C(=O)Nc3cc(Oc4ccc5nc(NC(=O)C6CC6)sc5n4)ccc3F)c2Cl)CC1 | · | · | · | · | · | -10%
O=C(CN1CCCC1)Nc1ccc(-c2nc3cc(NC(=O)CN4CCCC4)ccc3o2)cc1 | 0 | ? | -36% | 13µM* | -1 | ?
Cc1cccc(CNC(=O)CCCN2C(=O)COc3ccc(C)cc32)c1 | · | · | -43% | · | · | ·
CCCCOc1cc(NCc2ccccc2)c2ncn(C(C)C)c2c1 | ? | 18µM* | -54% | ? | ? | -39%
Cc1cc(NC(=O)CSc2nnc(C)o2)no1 | -86* | -2% | 1% | i | ? | 4%
O=C(Nc1ccccc1C(F)(F)F)c1ncn[nH]1 | -88* | -8% | -36% | i | -74* | 27%
CCC[C@@]1(CCc2ccccc2)CC(O)=C([C@H](CC)c2cccc(NS(=O)(=O)c3ccc(C(F)(F)F)cn3)c2)C(=O)O1 | · | · | · | i | · | ·
C/C(=N\Nc1cc(C)nc(-c2ccccc2O)n1)c1ccccc1 | 2 | -11% | -19% | i | -7 | 2%
CCN(CC)c1ccc(/C=C/c2c(C)cnc3ccccc23)cc1 | · | ? | -63% | · | · | ·
O=C(N/N=C/c1ccc(O)cc1)c1[nH]c2ccc(Br)cc2c1-c1ccccc1 | 1 | 11µM* | -44% | i | 3 | -22%
COc1cc(/C=C(\C#N)c2[nH]nc(N)c2C#N)cc(OC)c1O | -67* | ? | -22% | ? | ? | 15%
O=C(Nc1nc2ccc(F)cc2s1)c1nc(S(=O)(=O)Cc2ccccc2F)ncc1Cl | · | 6.3µM* | 7.1µM* | 11µM* | · | 25µM*
O=C(c1ccccc1)c1nn(-c2ccc(Cl)cc2)c(=O)cc1C(F)(F)F | ? | ? | -6% | ? | -15 | 11µM*
CCN(CC)C(=O)CSC(Nc1ccc(F)cc1)=C(C#N)C#N | 3 | 27% | 1% | i | 5 | 0%
O=C(Nc1ccc(F)c(Cl)c1)C1Cc2c(-c3ccco3)ccnc2O1 (stereo not drawn) | -4 | 13µM* | -7% | i | -2 | ?
Nn1cnnc1SCC(=O)Nc1ccc(C2CCCCC2)cc1 | 8 | -25% | -4% | i | -3 | 42%
Cc1cc(Nc2cccc(Cl)c2)nc2ccc(NC(=O)c3cccnc3)cc12 | · | 16µM* | 13µM* | i | · | ?
SMILES | CtBP-E1A blk | TGFb inhibitor | HepG2 tox | ATXN viability | Six1-Eya2 inh | ATXN2 expr inh
COC(=O)c1ccc(-c2ccc(C3C4C=CCC(C)C4C(=O)N3Cc3ccccc3)c(F)c2)cc1 (stereo not drawn) | · | -14% | -4% | · | · | ·
Cn1ccc(C(=O)NCC2CCC3(CCN(Cc4ccc(F)cc4F)CC3)O2)n1 (stereo not drawn) | · | · | · | i | · | ·
CC[C@H]1CN2CCc3cc(OC)c(OC)cc3[C@H]2C[C@@H]1C[C@@H]1NCCc2cc(OC)c(OC)cc21 | · | · | · | · | · | 0.27µM*
Cc1c2ccncc2cc2c1[nH]c1ccccc12 | 2 | ? | -32% | ? | -6 | ?
CC1(C(=O)NS(=O)(=O)C2CC2)CCN(C(=O)c2cc3ccccc3s2)C1 (stereo not drawn) | 7 | 5% | 11% | i | 4 | 17%
CN(C)CCCN(C(=O)COc1ccccc1)c1nc2ccc(F)cc2s1 | 3 | 18% | -2% | i | 1 | ·
CC1(N2CCCCC2)C(=O)c2ccccc2C1=O | 7 | 14% | 9% | i | 2 | -2%
COc1cccc(C(=O)Nc2nc(SCc3ccc(Cl)cc3)n[nH]2)c1 | 11 | 0% | 16µM* | i | 1 | 20%
O=C(NC(NC(=S)Nc1cccc(C(=O)O)c1)C(Cl)(Cl)Cl)OCc1ccccc1 (stereo not drawn) | -6 | -20% | -19% | i | -7 | -5%
Nc1nc(Nc2ccc(S(N)(=O)=O)cc2)nn1C(=O)c1c(F)cccc1F | · | · | · | · | · | 12µM*
OC(c1cc(F)cc(Cl)c1)c1ncc(-c2cccc(C(F)(F)F)c2)[nH]1 (stereo not drawn) | -15 | 11µM* | -67% | i | -12 | ?
Cc1cc(N/N=C/c2ccc(O)c(C)c2O)nc(-c2ccccc2O)n1 | -4 | ? | 11µM* | 16µM* | -19 | ?
CCOc1ccccc1NC(=O)CSc1ncc2c(n1)-c1ccccc1N(CC)S2(=O)=O | · | -13% | -28% | i | · | -7%
COc1cccc(C2C3=C(N=c4s/c(=C\c5ccc(O)cc5)c(=O)n42)c2ccccc2CC3)c1OC (stereo not drawn) | -2 | 24% | 1% | i | 1 | 6%
O=C(NC1=C(NC2CCS(=O)(=O)C2)C(=O)c2ccccc2C1=O)c1ccccc1 (stereo not drawn) | 8 | ? | -117% | 30µM* | 1 | ?
COc1cccc(/C=C2\Sc3ccc(C(=O)NCc4cccnc4)cc3N(C)C2=O)c1 | -9 | ? | -19% | i | -14 | 0%
CCN(CC)C(=O)[C@H]1C[C@H](CC(=O)NCc2cccc(C(F)(F)F)c2)C(=O)N2CCc3c([nH]c4cc(CCC(=O)N(C)C)ccc34)[C@]12C | 1 | -24% | -3% | ? | 5 | -3%
COc1cc2c(cc1OC)C(c1ccc(-c3ccc(Cl)c(Cl)c3)o1)=NCC2 | -18 | 11µM* | 11µM*! | i | -13 | ?
O=C(NCc1ccccc1)c1cc(C2CCCCN2C(=O)c2ccccc2)on1 (stereo not drawn) | 0 | 0% | 0% | i | -8 | -11%
